Bioassay records: PubChem, National Center for Advancing Translational Sciences (NCATS)
Sm TGR block: S. mansoni TGR enzyme inhibition; hit rate 3% among 360,000; Q962Y6; purified TGR, DTNB reduction, TNB absorbance 405 nm; Potency, µM (top dose mostly 114 µM), inactives show at the top dose activity change, negative = inhibition, hits mostly inhibitors; active = well fitted inhibition curve with a large enough effect; inconclusive = small, poorly fitted or top-dose-only effect; inactive = no such curve, though single readings can be large or run the other way; note: % is set by controls: 0 for no effect and ±100 for the full control effect; nearly all actives have a fitted effect of over 60% in size
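First, TGR (20 nM dispensed) and NADPH were mixed with compound. Second, a 15 min room-temperature incubation followed. Third, further NADPH and then DTNB were added to start the reaction. Finally, TNB absorbance was monitored kinetically.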
SARS PLP yeast: blocks SARS-CoV papain-like protease in a yeast assay. S. cerevisiae expressing SARS-CoV PLpro, growth rescue. hit rate 0.19% among 330,000. AID 485353. Potency, µM (top dose mostly 32.9 µM), inactives show at the highest dose activity, positive = growth rescue, hits mostly activators; calls by dose curve; note: 0% is about no effect; nearly all actives have a fitted effect of over 55% in size
Starred values were filed as active, the others as inactive; ? = inconclusive; . = no result given; [ ] = another dose, or the depositor's remark. An excerpt weighted towards active compounds, which were near 3% of everything screened. Potency is the fitted concentration of half-maximal effect.

SMILES	Sm TGR block	SARS PLP yeast
O=C(/C=C/c1ccco1)OCc1nnc(-c2ccccc2)o1	14µM*	-5%
C/C=C/C=C/C(=O)Nc1nccs1	35µM*	6%
CCN(CCO)c1ccc(NC(=S)Nc2cccc(S(=O)(=O)N(C)C)c2)cc1	40µM*	0%
CCOC(=O)c1cc(-c2ccccc2)n(CC(=O)N(C)c2ccc(OC)cc2)c1C	17%	.
CCOc1ccc(CC(=NCCc2ccccc2)C2=C(O)CC(C)(C)CC2=O)cc1OCC	?	-9%
O=C(CCNc1cccc(Cl)c1)c1ccco1	11µM*	7%
N#Cc1c(-c2ccccc2)cc(-c2ccco2)c(C#N)c1N	2.8µM*	4%
N#CCCn1cc(C(=O)Nc2ccc(F)cc2)c(-c2ccccc2)n1	-8%	-4%
O=C(Nc1nc(-c2ccco2)c(-c2ccco2)s1)c1c(F)cccc1Cl	22µM*	-4%
Cc1cc2c(s1)c1c(C)nn(Cc3ccccc3F)c(=O)c1n2C	-5%	5µM*
CCOC(=O)/C(C#N)=C/c1ccc(-c2ccccc2)o1	-4%	.
CCCCS(=O)(=O)c1oc(-c2cccs2)nc1S(=O)(=O)c1ccc(F)cc1	1.6µM*	.
O=C(O)C1C2C=CC(O2)C1C(=O)NCCC1=CCCCC1 (centres undefined)	22µM*	-5%
COc1ccc(S(=O)(=O)c2c(O)c(C)cc(NS(=O)(=O)c3ccc(Cl)cc3)c2C(C)C)cc1	-11%	.
CN(Cc1cnccn1)Cc1nc(Cc2ccccc2Cl)no1	3%	0%
COc1ccc(-c2nc(CSCC(=O)N3CCc4ccccc4C3)c(C)o2)cc1OC	32µM*	4%
COc1cc(-c2cc(OC)c3c(C)oc(C)c3c(=O)c2)ccc1O	-15%	-2%
O=C(Nc1nc(-c2ccco2)c(-c2ccco2)s1)c1ccc(F)cc1F	10µM*	-5%
CCCCCS(=O)(=O)c1oc(-c2cccs2)nc1S(=O)(=O)c1ccc(C)cc1	2.8µM*	.
O=c1[nH]c2cc3c(cc2cc1CN(Cc1nnnn1CC1CCCO1)C1CCCCC1)OCO3 (centres undefined)	?	-3%
O=S(=O)(c1ccccc1F)N1CCN(Cc2cc3c(cc2O)OCO3)CC1	0.71µM*	1%[6.58 µM]
Cc1ccc(C(=O)O)cc1NC(=S)NC(=O)Cc1ccccc1	0%	10%
COCCCn1c(N)c(C(=O)Nc2ccccc2)c2nc3ccccc3nc21	14%	1%
CCn1c2c(c(=O)n3ncc(C(=O)Nc4ccc(C(=O)OC)cc4)c13)CN(Cc1ccc(OC)cc1)CC2	-16%	.
Fc1ccccc1CSc1nnc(-c2cnccn2)n1Cc1ccco1	-21%	9%
SMILES	Sm TGR block	SARS PLP yeast
CCOc1ccc(CN2CCNC(=O)C2CC(=O)NCc2cc(C)n(C)n2)cc1 (centres undefined)	?	5%
O=C(NC(=S)Nc1ccccc1N1CCCC1)c1ccco1	?	-2%
Cc1c(NC(=O)c2ccc(Cl)nc2)cccc1-c1nc2cccnc2s1	3%	-5%
N#CC(C#N)=C1C=CC=CN1/C(=C\c1ccco1)C(=O)c1ccc(-c2ccccc2)cc1	?	-22%
CC1=NN(c2ccccc2)C(=O)/C1=C\C=C\c1ccccc1	0%	-1%
O=C(NCc1ccco1)c1cccc(S(=O)(=O)N2CCCC2)c1	50µM*	2%
O=C1C(Cl)=C(N2CCOCC2)C(=O)N1c1ccccc1F	40µM*	5%
O=C(NCc1ccc(Cl)cc1)NC1COc2ccccc2C1 (centres undefined)	-2%	.
CCOC(=O)C1(Cc2cccc(OC)c2)CCCN(C(=O)c2cc(CC(C)C)[nH]n2)C1 (centres undefined)	2%	-1%
O=C(CNC(=O)c1cccc([N+](=O)[O-])c1)OCCCC(=O)c1ccc(F)cc1	.	-11%
COc1ccc(/C(C)=N/Nc2ccc(F)cc2F)c(O)c1	-25%	0%
CN(CCC1CCCCO1)C(=O)CCc1nnc(Cc2c[nH]c3ccccc23)o1 (centres undefined)	89µM*	27%
CC(=O)c1ccc(N2C(=O)N(Cc3ccccc3C#N)c3ccccc3S2(=O)=O)cc1	3%	.
O=C1OC(c2cccs2)=N/C1=C/c1ccc(-c2cccc(C(=O)O)c2)o1	22µM*	5%
COC/C=C/C1=CC2=CC(=O)C(C)(OC(=O)C3CCCC3)C(=O)C2=CO1 (centres undefined)	3.5µM*	3%
O=c1[nH]nc(CNc2ccc(O)cc2)c2ccccc12	35µM*	7%
COc1ccc(N(C)S(=O)(=O)c2ccc3c(c2)n(C)c(=O)c(=O)n3C)cc1	4%	.
COc1ccc(CNCCc2ccc(Cl)cc2Cl)cc1	-6%	-1%
CCOC(=O)c1c(C)[nH]c(CCC(=O)Nc2ccc(N(CC)CC)cc2C)c1C	-14%	.
O=S(=O)(NC1CC(NS(=O)(=O)OCC(Cl)(Cl)Cl)C2CCCCC12)OCC(Cl)(Cl)Cl (centres undefined)	79µM*	6%
O=C(Cc1ccccc1)N(Cc1cccnc1)c1nc2c(F)cc(F)cc2s1	6%	.
O=C(NC(=S)Nc1ccccc1Cl)c1ccco1	13µM*	-6%
COCCCNC(=O)c1c(NC(=O)c2ccccc2Cl)n(Cc2ccccc2)c2nc3ccccc3nc12	-2%	6%
Cc1ccc(S(=O)(=O)c2nc(-c3ccco3)oc2SC(C)C)cc1	?	-21%
CCCOc1ccc(C(=O)CCN2CCN(C(=O)OCC)CC2)cc1	100µM*	-5%
SMILES	Sm TGR block	SARS PLP yeast
N#CC(C#N)=NNc1ccc(S(=O)(=O)N2CCCC2)cc1	20µM*	5%
Cc1ccc(C(=O)c2oc3ccccc3c2NC(=O)c2cc(-c3ccccc3)on2)cc1F	-6%	.
Cc1cnc(C(=O)Nc2ccccc2F)cn1	0%	-8%
CCc1ccccc1NC(=O)c1nnn(CC(=O)Nc2c(C)cc(C)cc2C)c1N	-25%	.
CCCn1ccc2c(OCC(=O)Nc3ccc(C(F)(F)F)cc3)cccc2c1=O	12%	.
Cc1ccc(NCc2nnc(SCC(=O)NCc3ccco3)n2CC2CCCO2)c(C)c1 (centres undefined)	-31%	-2%
Cc1ccc(Cl)cc1NC(=O)CCc1c(C)nc2c3cccnc3nn2c1C	1%	.
Cc1ccc2onc(CC(=O)N(C)c3ccccc3)c2c1	0%	.
O=C(/C=C/c1ccco1)NC(=S)Nc1ccccc1N1CCCC1	.	0%
C=CCn1c(NC(=O)c2ccc(Br)o2)c(S(=O)(=O)c2ccccc2)c2nc3ccccc3nc21	?	2%
Cc1ccc(CNC(=O)CN2C(=O)COc3ccc(S(=O)(=O)Nc4ccccc4)cc32)cc1	0%	.
Nc1nc(N)c(N=Nc2ccc(Cl)cc2)c(=O)[nH]1	1%	1%
Cc1nn(-c2ccccc2)c2c1C(c1ccncc1)C(C#N)=C(N)O2 (centres undefined)	-33%	1%
Cn1c(=O)n(C)c2cc(N3CCOCC3)c(NS(=O)(=O)c3cccc(C#N)c3)cc21	-5%	.
Cc1ccc2c(c1)Oc1ccc([N+](=O)[O-])cc1C(=O)N2	1%	-5%
CCOC(=O)c1ccc(NC(=O)c2nc(SCc3ccccc3F)ncc2Cl)cc1	-2%	.
Cc1cc(C)cc(NC(=O)c2ccc3oc(=O)c(S(=O)(=O)c4ccc(F)cc4)cc3c2)c1	2%	.
Nc1c(Cl)cc(C2=NCCn3nc4cc([N+](=O)[O-])ccc4c32)cc1Cl	-20%	-5%
COc1cc(C(C2C(=O)CC(C)(C)CC2=O)C2C(=O)CC(C)(C)CC2=O)cc(OC)c1OC	25µM*	3%
